For some of these results: Measured potencies and affinities stand elsewhere.
How the values were obtained:
Set-up in all cases: scale not given: direction of the effect not stated beside the values
[1] = target: Protein translocase subunit SecA (Escherichia coli (strain K12)) (UniProt P10408); assay: Assay to Identify E. coli SecA ATPase Inhibitors; format: functional; details: 30 µM
[2] = target: T1, Ubiquitin-activating enzyme e1, putative (Leishmania donovani (strain BPK282A1)) (UniProt E9BSI1); assay: Leishmania donovani Ubiquitin Activating Enzyme (LdE1); format: functional; details: 30 µM
T1 sequence (whole entry): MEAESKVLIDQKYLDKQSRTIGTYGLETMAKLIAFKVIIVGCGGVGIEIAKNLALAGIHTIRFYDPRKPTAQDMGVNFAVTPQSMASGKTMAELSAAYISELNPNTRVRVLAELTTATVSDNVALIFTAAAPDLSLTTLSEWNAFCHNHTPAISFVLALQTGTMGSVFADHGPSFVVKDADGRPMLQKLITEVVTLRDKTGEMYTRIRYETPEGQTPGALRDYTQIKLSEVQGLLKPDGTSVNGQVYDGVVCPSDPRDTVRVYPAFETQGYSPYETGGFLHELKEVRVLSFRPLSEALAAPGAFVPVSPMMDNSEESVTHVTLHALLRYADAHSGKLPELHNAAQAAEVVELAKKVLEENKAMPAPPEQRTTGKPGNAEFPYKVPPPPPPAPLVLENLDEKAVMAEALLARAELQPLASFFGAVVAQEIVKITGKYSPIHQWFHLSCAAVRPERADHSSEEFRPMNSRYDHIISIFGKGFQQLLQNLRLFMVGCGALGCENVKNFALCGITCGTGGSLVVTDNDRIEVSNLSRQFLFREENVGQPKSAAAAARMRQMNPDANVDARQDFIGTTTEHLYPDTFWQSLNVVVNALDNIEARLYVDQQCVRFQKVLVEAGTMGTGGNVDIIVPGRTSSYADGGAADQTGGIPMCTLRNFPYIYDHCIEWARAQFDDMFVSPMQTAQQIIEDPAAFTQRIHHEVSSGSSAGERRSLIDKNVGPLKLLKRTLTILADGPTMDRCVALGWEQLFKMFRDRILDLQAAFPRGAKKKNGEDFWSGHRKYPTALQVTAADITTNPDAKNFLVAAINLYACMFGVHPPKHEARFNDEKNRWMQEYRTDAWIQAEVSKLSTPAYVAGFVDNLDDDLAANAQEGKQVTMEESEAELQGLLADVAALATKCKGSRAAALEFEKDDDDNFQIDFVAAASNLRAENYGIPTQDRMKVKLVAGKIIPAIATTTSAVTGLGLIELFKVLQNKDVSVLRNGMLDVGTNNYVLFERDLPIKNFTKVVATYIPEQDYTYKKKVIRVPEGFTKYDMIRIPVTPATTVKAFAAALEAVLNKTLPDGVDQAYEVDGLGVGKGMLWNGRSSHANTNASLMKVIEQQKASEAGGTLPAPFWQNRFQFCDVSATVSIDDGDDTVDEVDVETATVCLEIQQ

[3] = target: T2, Aspartate--tRNA(Asp/Asn) ligase (Mycobacterium tuberculosis (strain ATCC 25618 / H37Rv)) (UniProt P9WFW3); assay: Assay for Asp RNA synthetase-1 from Mycobacterium tuberculosis; format: functional; details: 30 µM; also: in the data most compounds retested in dose-response had high values
T2 sequence (whole entry): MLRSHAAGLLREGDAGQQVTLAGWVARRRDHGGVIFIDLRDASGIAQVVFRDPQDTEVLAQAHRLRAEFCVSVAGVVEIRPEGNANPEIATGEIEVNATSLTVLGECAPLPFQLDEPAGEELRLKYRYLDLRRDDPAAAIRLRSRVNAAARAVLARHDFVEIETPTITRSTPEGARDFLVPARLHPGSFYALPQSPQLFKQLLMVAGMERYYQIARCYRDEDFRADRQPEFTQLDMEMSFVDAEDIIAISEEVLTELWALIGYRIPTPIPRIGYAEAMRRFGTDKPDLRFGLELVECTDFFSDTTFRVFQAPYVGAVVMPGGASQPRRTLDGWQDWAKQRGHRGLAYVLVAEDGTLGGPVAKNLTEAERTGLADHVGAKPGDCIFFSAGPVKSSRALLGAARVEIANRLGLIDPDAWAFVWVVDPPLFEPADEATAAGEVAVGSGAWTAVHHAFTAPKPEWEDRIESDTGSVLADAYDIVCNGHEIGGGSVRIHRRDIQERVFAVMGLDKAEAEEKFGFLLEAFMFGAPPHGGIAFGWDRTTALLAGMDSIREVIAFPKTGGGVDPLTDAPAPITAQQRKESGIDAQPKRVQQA

[4] = target: AMP-activated protein kinase, AMPK (Homo sapiens) (UniProt P54646+O43741+P54619+Q9UGJ0+Q9Y478+Q13131+Q9UGI9); assay: AMP-dependent Kinase enzyme assay. An in vitro enzyme assay that detects ADP turnover that is directly proportional to AMPK activity. This uses naive AMPK that is activated during the assay with MK-8722; format: functional; details: 30 µM
[5] = target: Sialic acid-binding Ig-like lectin 9 (Homo sapiens) (UniProt Q9Y336); assay: Hs-Siglec9 ALPHAscreen SOP 20170721; details: 10 µM
Trypanosoma cruzi = assay: Trypanosoma cruzi phosphomannomutase and mannose-1-phosphate guanylyltransferase assay; format: functional; details: 10 µM
[6] = target: T3, Arginase-2, mitochondrial (Homo sapiens) (UniProt P78540); assay: in vitro enzyme assay to detect the production of urea directly proportional to the activity of Arginase II; format: functional; details: 33.3 µM; also: in the data most compounds retested in dose-response had high values
T3 sequence (whole entry): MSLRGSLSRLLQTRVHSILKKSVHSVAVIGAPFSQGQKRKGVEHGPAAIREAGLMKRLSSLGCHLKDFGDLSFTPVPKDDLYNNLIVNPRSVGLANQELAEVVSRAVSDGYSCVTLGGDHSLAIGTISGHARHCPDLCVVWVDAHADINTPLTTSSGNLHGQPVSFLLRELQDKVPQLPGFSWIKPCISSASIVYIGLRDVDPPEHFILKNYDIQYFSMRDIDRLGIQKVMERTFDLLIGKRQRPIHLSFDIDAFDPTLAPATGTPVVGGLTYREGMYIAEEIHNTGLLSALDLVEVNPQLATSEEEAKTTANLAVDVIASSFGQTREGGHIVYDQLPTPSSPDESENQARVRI

[7] = target: T4, Proteasome subunit beta (Trypanosoma cruzi) (UniProt O96673); assay: Trypanosoma cruzi proteasome chymotrypsin-like activity (TcProtChymo) assay.; also: in the data most compounds retested in dose-response had high values; format: functional; details: 9.37 µM
T4 sequence (whole entry): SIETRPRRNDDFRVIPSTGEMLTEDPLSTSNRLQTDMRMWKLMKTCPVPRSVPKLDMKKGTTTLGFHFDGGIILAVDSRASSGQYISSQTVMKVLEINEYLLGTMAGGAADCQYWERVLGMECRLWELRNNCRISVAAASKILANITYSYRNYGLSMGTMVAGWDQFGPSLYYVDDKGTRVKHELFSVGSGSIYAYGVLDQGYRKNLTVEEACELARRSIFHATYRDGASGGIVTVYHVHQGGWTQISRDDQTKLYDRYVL

Homo sapiens = organism: Homo sapiens; assay: To identify inhibition of the IFN signalling (Jak-Stat) pathway via expression of an eGFP reporter gene under the control of an IFN-stimulated response element (ISRE) containing MxA promoter.; format: functional; details: 30 µM
[8] = target: Shiga toxin 2 (Escherichia coli O157:H7) (UniProt P09385+P09386); assay: E. coli 0.157:H7 Shiga Toxin SOP - stx2 screening assay; format: functional; details: 30 µM
[9] = target: T5, Tyrosyl-tRNA synthetase, putative (Trypanosoma cruzi (strain CL Brener)) (UniProt Q4DSP6); assay: Trypanosoma cruzi tyrosyl tRNA synthetase (TcYRS) _High Tyrosine SOP; format: functional; details: 30 µM; also: in the data most compounds retested in dose-response had high values
T5 sequence (whole entry): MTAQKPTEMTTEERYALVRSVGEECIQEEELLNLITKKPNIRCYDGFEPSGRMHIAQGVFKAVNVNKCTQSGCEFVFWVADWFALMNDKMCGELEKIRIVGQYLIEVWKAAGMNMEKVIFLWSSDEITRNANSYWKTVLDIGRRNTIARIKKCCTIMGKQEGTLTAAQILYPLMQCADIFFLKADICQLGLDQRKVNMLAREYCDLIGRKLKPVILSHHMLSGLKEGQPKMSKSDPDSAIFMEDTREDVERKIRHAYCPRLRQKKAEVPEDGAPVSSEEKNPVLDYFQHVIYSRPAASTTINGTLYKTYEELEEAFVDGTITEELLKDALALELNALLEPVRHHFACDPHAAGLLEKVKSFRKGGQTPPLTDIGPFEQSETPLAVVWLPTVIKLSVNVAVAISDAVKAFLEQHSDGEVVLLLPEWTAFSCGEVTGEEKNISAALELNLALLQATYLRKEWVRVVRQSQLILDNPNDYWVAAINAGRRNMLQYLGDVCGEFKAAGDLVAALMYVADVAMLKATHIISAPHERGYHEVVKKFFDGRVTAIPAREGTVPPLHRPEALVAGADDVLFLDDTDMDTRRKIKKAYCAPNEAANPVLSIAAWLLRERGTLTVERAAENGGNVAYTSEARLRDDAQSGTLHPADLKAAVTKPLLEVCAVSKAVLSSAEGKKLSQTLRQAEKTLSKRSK

[10] = target: T5, Tyrosyl-tRNA synthetase, putative (Trypanosoma cruzi (strain CL Brener)); assay: Trypanosoma cruzi tyrosyl tRNA synthetase (TcYRS) SOP; format: functional; details: 30 µM
[11] = target: Chromo domain-containing protein 1 (Saccharomyces cerevisiae (strain ATCC 204508 / S288c) (Baker's yeast)) (UniProt P32657); assay: ScCHD-1 Enzyme Inhibition Assay; format: functional; details: 30 µM; also: in the data most compounds retested in dose-response had high values
Sequence of Chromo domain-containing protein 1 (Saccharomyces cerevisiae (strain ATCC 204508 / S288c) (Baker's yeast)) (P32657 whole entry, the tested form may be a part): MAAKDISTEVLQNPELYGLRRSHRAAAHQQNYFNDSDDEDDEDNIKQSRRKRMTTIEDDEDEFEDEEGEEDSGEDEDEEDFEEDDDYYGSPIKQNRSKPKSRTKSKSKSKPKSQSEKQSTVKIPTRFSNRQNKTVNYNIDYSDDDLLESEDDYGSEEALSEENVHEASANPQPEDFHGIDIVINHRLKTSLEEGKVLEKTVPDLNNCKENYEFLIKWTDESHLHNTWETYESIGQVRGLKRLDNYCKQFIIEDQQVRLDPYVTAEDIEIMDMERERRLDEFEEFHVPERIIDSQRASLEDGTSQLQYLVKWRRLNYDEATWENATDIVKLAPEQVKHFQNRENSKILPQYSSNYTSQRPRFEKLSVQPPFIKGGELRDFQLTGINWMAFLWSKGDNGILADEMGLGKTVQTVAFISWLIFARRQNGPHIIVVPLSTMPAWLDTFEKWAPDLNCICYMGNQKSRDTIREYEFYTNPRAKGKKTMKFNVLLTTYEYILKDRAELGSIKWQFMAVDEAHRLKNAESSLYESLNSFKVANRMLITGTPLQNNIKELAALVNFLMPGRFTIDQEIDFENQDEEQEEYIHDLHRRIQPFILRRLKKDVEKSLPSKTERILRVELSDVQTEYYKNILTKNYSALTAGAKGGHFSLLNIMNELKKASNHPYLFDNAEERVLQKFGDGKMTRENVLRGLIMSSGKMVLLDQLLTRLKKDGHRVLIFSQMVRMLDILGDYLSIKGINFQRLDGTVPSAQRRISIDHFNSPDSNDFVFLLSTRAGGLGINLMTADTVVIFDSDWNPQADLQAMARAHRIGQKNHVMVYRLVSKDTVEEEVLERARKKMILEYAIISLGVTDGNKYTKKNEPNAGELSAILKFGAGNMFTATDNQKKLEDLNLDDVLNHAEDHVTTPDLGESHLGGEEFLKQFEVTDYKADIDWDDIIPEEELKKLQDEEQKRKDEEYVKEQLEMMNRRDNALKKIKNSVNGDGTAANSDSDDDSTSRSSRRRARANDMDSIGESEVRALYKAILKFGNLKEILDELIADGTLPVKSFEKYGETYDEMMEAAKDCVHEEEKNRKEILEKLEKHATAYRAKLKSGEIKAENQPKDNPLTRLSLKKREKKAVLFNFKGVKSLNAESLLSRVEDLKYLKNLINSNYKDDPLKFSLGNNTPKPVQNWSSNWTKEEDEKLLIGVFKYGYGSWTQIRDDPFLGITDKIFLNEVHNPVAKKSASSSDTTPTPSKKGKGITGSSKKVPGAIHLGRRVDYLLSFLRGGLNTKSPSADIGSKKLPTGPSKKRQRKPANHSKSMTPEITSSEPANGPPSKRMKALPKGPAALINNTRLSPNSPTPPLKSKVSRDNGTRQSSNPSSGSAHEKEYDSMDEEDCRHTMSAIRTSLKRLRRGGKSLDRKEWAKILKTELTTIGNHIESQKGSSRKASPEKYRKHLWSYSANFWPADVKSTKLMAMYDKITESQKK

Sequence of Sialic acid-binding Ig-like lectin 9 (Homo sapiens) (Q9Y336 whole entry): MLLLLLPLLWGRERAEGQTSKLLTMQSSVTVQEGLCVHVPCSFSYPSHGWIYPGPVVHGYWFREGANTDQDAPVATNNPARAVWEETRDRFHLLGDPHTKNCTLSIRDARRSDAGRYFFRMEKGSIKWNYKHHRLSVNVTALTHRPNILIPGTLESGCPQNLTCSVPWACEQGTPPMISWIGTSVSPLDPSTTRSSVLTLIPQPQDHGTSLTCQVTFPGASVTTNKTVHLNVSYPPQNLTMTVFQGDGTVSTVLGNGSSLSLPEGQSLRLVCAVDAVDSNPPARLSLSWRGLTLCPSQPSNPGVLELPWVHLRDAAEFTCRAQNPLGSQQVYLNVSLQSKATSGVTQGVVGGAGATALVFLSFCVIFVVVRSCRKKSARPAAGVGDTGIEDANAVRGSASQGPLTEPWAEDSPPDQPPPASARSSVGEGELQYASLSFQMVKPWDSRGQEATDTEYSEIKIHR
Sequence of Protein translocase subunit SecA (Escherichia coli (strain K12)) (P10408 whole entry): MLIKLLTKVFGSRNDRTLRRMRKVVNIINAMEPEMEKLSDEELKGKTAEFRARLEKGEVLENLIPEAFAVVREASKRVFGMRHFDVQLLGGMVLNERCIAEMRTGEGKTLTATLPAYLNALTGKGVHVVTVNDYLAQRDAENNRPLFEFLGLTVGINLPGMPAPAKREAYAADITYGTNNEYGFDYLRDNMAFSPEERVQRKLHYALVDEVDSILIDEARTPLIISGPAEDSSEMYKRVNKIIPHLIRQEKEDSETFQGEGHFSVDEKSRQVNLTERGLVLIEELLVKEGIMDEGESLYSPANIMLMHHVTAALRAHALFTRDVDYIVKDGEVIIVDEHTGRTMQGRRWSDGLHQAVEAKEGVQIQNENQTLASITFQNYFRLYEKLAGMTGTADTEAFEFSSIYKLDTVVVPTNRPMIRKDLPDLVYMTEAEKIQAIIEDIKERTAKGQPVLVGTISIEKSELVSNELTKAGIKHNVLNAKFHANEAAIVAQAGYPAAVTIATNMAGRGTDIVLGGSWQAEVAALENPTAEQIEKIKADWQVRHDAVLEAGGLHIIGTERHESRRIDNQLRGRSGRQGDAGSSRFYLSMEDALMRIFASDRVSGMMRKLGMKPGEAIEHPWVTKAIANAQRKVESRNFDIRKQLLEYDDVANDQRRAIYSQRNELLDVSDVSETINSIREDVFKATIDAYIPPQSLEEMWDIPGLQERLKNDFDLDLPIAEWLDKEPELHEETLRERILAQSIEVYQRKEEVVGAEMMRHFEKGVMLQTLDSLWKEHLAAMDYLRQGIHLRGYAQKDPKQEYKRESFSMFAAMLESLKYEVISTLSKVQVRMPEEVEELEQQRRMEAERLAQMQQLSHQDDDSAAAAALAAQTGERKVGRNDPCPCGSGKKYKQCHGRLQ

SMILES | Percent Effect [1] [%] | Percent Effect [2] [%] | Percent Effect [3] [%] | Percent Effect [4] [%] | Percent Effect [5] [%] | Percent Effect (Trypanosoma cruzi) [%] | Percent Effect [6] [%] | Percent Effect [7] [%] | Percent Effect (Homo sapiens) [%] | Percent Effect [8] [%] | Percent Effect [9] [%] | Percent Effect [10] [%] | Percent Effect [11] [%]
Cc1noc(C)c1CN1CC[C@H]2C[C@@H](c3ccncn3)O[C@@H]2C1 | -2.74 | 8.11 | -3.25 | 5.49 | 1.24 | 5.57 | -2.87 | 14.2 | 17.1 | 5.98 | 2.16 | 17.9 | 2.76
CN(Cc1cncnc1)[C@H]1CN(CC2CC2)[C@@H]2CCCO[C@@H]21 | -2.97 | 10.7 | 3.35 | -6.16 | 2.33 | 4.44 | -51.8 | 11.6 | -0.287 | -9.01 | 5.21 | 2.5 | -8.19
O=C(c1cc(-n2cccc2)ccc1Cl)N1CCC2(CC1)OCCO2 | -3.83 | 7.89 | 3.38 | 15.4 | -3.27 | -0.876 | -8.28 | 15.8 | 1.48 | 8.93 | 2.13 | 10.4 | -2.85
c1ccc(O[C@H]2CC[C@H]3[C@H]2OCCN3Cc2nccs2)nc1 | -1.17 | -5.2 | 5.47 | -3.9 | 10.1 | 7.57 | -41.4 | 13.6 | 21 | -14.7 | 3.23 | 8.64 | -5.68
CO[C@H]1CCN(Cc2ccccn2)[C@@H]2CN(Cc3ccco3)C[C@H]12 | -4.75 | 9.33 | -1.34 | 0.435 | 4.87 | -3.34 | 2.64 | 17.7 | -12.9 | -18.4 | 9.52 | 15.4 | -1.8
c1cncc(CO[C@H]2CO[C@@]3(CCN(Cc4ccoc4)C3)C2)c1 | -2.55 | -1.33 | -2.79 | 7.6 | 8.75 | -4.32 | -6.16 | 12.6 | 2.27 | -19.8 | 2.12 | -2.56 | 1.04
O=C1N(c2cncnc2)CCC12CCCN(Cc1ccccn1)C2 (stereo not given) | -4 | 5.2 | 3.89 | 3.31 | 8.64 | -1.28 | 2.76 | 2.5 | -1.38 | -38.2 | 4.3 | 8.64 | 0.251
COc1cc(CNCC(O)c2ccc(F)c(F)c2)cc2c1OCO2 (stereo not given) | -2.52 | 13.5 | 1.66 | 1.05 | 3.77 | -6.41 | 0.185 | 18.1 | 17.8 | -9.43 | 7.92 | 13.4 | -5.65
c1ccc(CN2C[C@@H]3OCCN(c4ncccn4)[C@@H]3C2)nc1 | -3.31 | 5.33 | -0.456 | 12.4 | 1.5 | -4.53 | -1.17 | -2.73 | 6.09 | 1.03 | 6.38 | 8.97 | -1.36
CN(C)C(=O)CN1C[C@@H]2CC[C@H](C1)N(C(=O)Cc1ccccc1Cl)C2 | -7.08 | -8.22 | 1.5 | 3.48 | -0.0171 | -5.16 | 0.798 | 9.16 | -4.89 | -30.4 | 0 | -23.5 | -1.84

— ChEMBL document CHEMBL3988442, “University of Dundee, Small-Polar-MMV Screening Library” (2021)
